# TDP1 block: qHTS Assay for Inhibitors of Tyrosyl-DNA Phosphodiesterase (TDP1); Tyrosyl-DNA phosphodiesterase 1 (Homo sapiens), Q9NUW8; recombinant TDP1, AlphaScreen DNA substrate cleavage; Potency, µM (titrated, usually from 130 µM), for the others: at the top dose activity change, negative = inhibition, most hits filed as inhibitors; hit rate 0.28% among 350,000; note: % is set by controls: 0 for no effect and ±100 for the full control effect; nearly all actives have a fitted effect of over 40% in size
#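 Steps: enzyme plus compound, 15 min RT; add biotin/phosphotyrosine-FITC oligonucleotide (15 nM final), react 5 min; add donor/acceptor beads (10 ug/ml final), 10 min; read AlphaScreen. Tdp1 at 1 nM final.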
# TDP1 cell noCPT: qHTS for Inhibitors of human tyrosyl-DNA phosphodiesterase 1 (TDP1): qHTS in cells in absence of CPT. AID 686978, 2013. Potency, µM (doses to about 46.2 µM), without a hit: top-dose activity change, negative = growth inhibition, actives largely listed as inhibitors. DT40 Tdp1-/- hTDP1 cells, no CPT, ATP luminescence, 48 h. hit rate 15% among 420,000; note: % is set by controls: 0 for no effect and ±100 for the full control effect; nearly all actives have a fitted effect of over 55% in size
#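 Chicken DT40 Tdp1-/- cells complemented with human TDP1, screened without camptothecin (DMSO vehicle only), 400 cells/well. Compounds pin-transferred, cells incubated at 37 °C for at least 48 hr. Growth read as ATP-dependent luminescence (CellTiter-Glo, 30 min at RT).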
# ClpP mod: qHTS Assay for Activators of ClpP | purified B. subtilis ClpP, FRET peptide cleavage, 20 min | ATP-dependent Clp protease proteolytic subunit (Bacillus subtilis (strain 168)), P80244 | hit rate 1.9% among 340,000 | AID 651965, 2013 | Potency, µM (series often up to 57.5 µM), for inactives: top-dose activity change, negative = active; active = well fitted falling curve with a large enough effect; inconclusive = small, poorly fitted or top-dose-only effect; inactive = no such curve, though single readings can be large or run the other way; note: the source files actives as falling curves though it sought activators and does not explain the sign; nearly all actives have a fitted effect of over 65% in size
# Target sequence (P80244 whole entry, looked up): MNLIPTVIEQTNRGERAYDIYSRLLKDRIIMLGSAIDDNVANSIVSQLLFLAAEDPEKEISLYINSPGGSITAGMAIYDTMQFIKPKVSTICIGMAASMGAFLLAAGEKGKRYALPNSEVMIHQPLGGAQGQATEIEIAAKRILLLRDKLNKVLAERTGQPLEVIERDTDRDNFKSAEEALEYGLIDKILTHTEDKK
#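 FRET quenching reversal measured ClpP activation: 10 microg/mL B. subtilis ClpP at pH 8 with the FRET-FV decapeptide, read at 430 nm after 320 nm excitation. The 20-min minus 0-min signal was scaled between DMSO/no-enzyme wells and ADEP (5.8 microM final).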
# TDP1 cell CPT: qHTS for Inhibitors of human tyrosyl-DNA phosphodiesterase 1 (TDP1): qHTS in cells in presence of CPT | hit rate 12% among 420,000 | chicken DT40 Tdp1-/-;hTDP1 cells + 20 nM CPT, ATP luminescence, 48 h | Potency, µM (titrated, usually from 46.2 µM), inactives show at the highest dose activity change, negative = growth inhibition, most hits filed as inhibitors | AID 686979, 2013; note: % is set by controls: 0 for no effect and ±100 for the full control effect; nearly all actives have a fitted effect of over 55% in size
#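 Cell growth measured by CellTiter-Glo luminescence after a minimum 48 h, 37 C compound exposure with 20 nM CPT in Tdp1-knockout DT40 cells stably expressing hTDP1, seeded 400/well; qHTS titration format.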
# * marks the source's active call; other numbers are inactive results; ? = inconclusive; . = no result shown; ! = not active in a repeat; [ ] = remark or other dose. Hits are enriched below; roughly 17% of the tested compounds scored in any of these assays. Unless noted, calls come from the whole dose curve; as a rule, active = well fitted curve in the direction sought with a large enough effect; inconclusive = small, poorly fitted or top-dose-only effect, or another doubt; inactive = no such curve, though single readings can be large; an effect the other way counts as inactive or inconclusive. Potency is the fitted concentration of half-maximal effect.
SMILES,TDP1 block,TDP1 cell noCPT,ClpP mod,TDP1 cell CPT
COc1ccc(-c2cnc3c(NC(C)=O)cc(-c4ccccc4CN(C)C)cn23)cc1OC,.,?,4.6%,?
Cc1ccc2nsnc2c1NC(=O)CCl,1.2%,20.6µM*,-5.5%,?
O=C(C1=C[C@H](C2CCCCC2)C[C@H](OCc2ccc(CO)cc2)O1)N1CCN(Cc2ccccc2)CC1,7.7%,18.4µM*,0.6%,18.4µM*
CNC(C)C#Cc1ccc2oc3cccc(OC)c3c(=O)c2c1 (stereo not drawn),.,?,3.7%,?
Cc1cc(C)nc(/N=C(\N)Nc2cccc([N+](=O)[O-])c2)n1,-5.4%,?,5.6%,?
Fc1ccc(-c2nnc(Cc3ccc(Cl)cc3)o2)cc1,.,-14.5%,0.8%,-2.6%
Cc1cccn2c(=O)c3cc(C(=O)NCCCN4CCCC4=O)n(C)c3nc12,0.0%,?,15.8µM*,-21.3%
O=[N+]([O-])c1ccc(NCCNS(=O)(=O)c2ccccc2)c(C(F)(F)F)c1,6.2%,18.4µM*,-5.3%,25.9µM*
COc1cc(OC)cc(C(=O)N2CCN(C3CCC(C)CC3)CC2)c1 (stereo not drawn),.,-23.1%,.,-16.8%
Cc1ccc(NC(=O)c2ccc(CN3CC(=O)N4CCCCC4C3=O)cc2)cc1 (stereo not drawn),3.7%,?,0.9%,?
CC(C)(C)Cc1c(-c2ccc(F)cc2)nc2ccc(Br)cn12,.,16.4µM*,-3.7%,?
CCCN(CCC)CC(O)Cn1cc(/C=C/C(=O)c2cccs2)c2ccccc21 (stereo not drawn),-1.4%,?,-0.8%,18.4µM*
COCCCn1c(O)c(/C=C2\N=C(C#N)C(=Nc3ccc(C)cc3)O2)sc1=S,8.4%,3.26µM*,.,?
CC(=O)c1cccc(NC(=O)COC(=O)[C@@H](NC(=O)OCc2ccccc2)C(C)C)c1,5.3%,-6.4%,2.8%,14.4%
CCOc1ccccc1CNS(=O)(=O)c1ccc2c(c1)C(C)(C)C(=O)N2C,0.6%,23.1µM*!,-0.6%,?
CCSC1=C(C#N)C(c2ccccc2C)CC(=O)N1 (stereo not drawn),4.2%,-19.5%,1.1%,-11.6%
O=c1[nH]c2ccccc2cc1-c1noc(-c2cccnc2)n1,2.0%,?,31.6µM*,-18.6%
O=C(CCc1ccccc1)NNC(=S)NC(=O)c1ccc(Cl)cc1,9.8%,23.1µM*,-1.7%,?
CCCN1CCc2c(sc(NC(=O)C3CCN(S(=O)(=O)c4cccs4)CC3)c2C(N)=O)C1,-0.7%,?,.,?
CC1CN(C(=O)COC(=O)c2cnc(Cl)c(Cl)c2)CC(C)O1 (stereo not drawn),-0.2%,-0.6%,31.6µM*,5.8%
O=C1CCN(Cc2ccccc2)C=C1c1ccc(Br)cc1,-2.3%,23.1µM*,-0.5%,18.4µM*
Cc1ccc(NC(=O)CSc2nnc(CNC(=O)c3ccco3)n2C)cc1,.,-29.0%,1.6%,-14.6%
O=C(NC(=S)Nc1ccc(S(=O)(=O)Nc2ncccn2)cc1)c1ccc(Br)cc1,3.0%,-29.6%,.,?
C/C(=N\NC(=O)c1cc(-c2ccco2)nc2ccccc12)c1cccnc1,5.1%,?,4.8%,?
Cc1cc(C)cc(-n2c(SCC(N)=O)nc3c(oc4ccccc43)c2=O)c1,6.8%,14.6µM*,0.9%,?
COc1cccc(CNC(=O)Cn2c(=O)n3nc(-c4cccc(C)c4)nc3c3ccccc32)c1,-7.8%,14.6µM*,-6.6%,16.4µM*
Cc1cccc(NC(=O)C2CCC(CNS(=O)(=O)c3csc(C(N)=O)c3)CC2)c1C (stereo not drawn),0.0%,16.7%,0.2%,-15.2%
COc1ccc(-c2ccc(C(=O)NCc3cccs3)c3occc23)c(C)c1,.,?,4.4%,?
COc1ccc(N2C(=S)N=C(Nc3cccc(C)c3)C23CCCCC3)cc1,-5.1%,-26.0%,-1.8%,6.51µM*
Cc1cccc(NC(=S)N/N=C/c2cccn2Cc2ccc(F)cc2)c1,11.6%,16.4µM*,.,?

# Bioassay records (PubChem)
